Screen size: about 310,000 compounds; about 2,200 (0.71%) showed an effect of 50% or more. The effect is printed as a negative number. The sample holds strong results, similar compounds and a random draw of the others, so the mix is not that of the screen.
These compounds were tested against human ether-à-go-go-related gene (hERG) potassium channel (human, UniProt Q12809) (assay: primary screen, population patch clamp on CHO cells stably expressing hERG; higher = less effect of the substance).
Sequence of human ether-à-go-go-related gene (hERG) potassium channel (Q12809 whole entry, looked up): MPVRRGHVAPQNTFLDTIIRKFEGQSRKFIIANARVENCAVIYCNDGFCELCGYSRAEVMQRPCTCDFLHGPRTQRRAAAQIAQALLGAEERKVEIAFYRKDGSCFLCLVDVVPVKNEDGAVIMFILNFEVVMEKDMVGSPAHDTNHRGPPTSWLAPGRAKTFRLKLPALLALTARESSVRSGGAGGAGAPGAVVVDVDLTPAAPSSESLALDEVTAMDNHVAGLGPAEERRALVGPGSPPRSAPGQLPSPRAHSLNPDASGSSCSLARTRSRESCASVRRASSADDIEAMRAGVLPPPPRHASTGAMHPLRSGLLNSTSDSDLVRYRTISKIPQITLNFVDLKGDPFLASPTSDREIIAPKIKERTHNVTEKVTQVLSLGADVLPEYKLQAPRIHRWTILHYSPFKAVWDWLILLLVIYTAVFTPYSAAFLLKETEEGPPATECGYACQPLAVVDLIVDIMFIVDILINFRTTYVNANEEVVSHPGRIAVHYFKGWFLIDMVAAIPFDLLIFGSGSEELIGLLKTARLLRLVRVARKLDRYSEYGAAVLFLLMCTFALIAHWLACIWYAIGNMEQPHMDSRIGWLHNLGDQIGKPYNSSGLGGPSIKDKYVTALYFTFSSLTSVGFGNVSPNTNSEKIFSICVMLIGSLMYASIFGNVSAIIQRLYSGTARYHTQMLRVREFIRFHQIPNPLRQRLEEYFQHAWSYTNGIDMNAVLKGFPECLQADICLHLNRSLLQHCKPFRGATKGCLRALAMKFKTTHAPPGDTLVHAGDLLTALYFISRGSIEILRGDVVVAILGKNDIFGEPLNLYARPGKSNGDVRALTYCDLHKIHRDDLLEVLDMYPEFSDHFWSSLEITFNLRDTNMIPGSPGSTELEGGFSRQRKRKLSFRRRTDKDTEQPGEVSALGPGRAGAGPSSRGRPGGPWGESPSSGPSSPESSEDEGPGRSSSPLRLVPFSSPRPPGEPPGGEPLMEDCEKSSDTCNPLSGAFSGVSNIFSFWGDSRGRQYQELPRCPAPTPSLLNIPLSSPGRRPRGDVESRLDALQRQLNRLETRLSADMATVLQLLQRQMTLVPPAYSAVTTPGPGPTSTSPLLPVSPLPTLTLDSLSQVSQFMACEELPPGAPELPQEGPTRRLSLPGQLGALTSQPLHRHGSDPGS

Row | Structure (SMILES) | hERG current change (%, negative = inhibition) at 1uM
1 | COC(=O)C1CC(=O)N(c2ccc(C)cc2)C1 (stereo not shown) | 4.3%
2 | Cc1ccc(S(=O)(=O)NCCOCCNS(=O)(=O)c2ccc(C)cc2)cc1 | -2.18%
3 | CC(C)c1ccc(C(=O)NCCCN2CCN(CCCNC(=O)c3ccc(C(C)C)cc3)CC2)cc1 | -86.4%
4 | COC(=O)C1=C(C)Nc2nc3ccccc3n2C1c1ccccc1F (stereo not shown) | 8.31%
5 | CCC(C)N=C1Sc2nc3ccc(C)cc3cc2CN1CCOC (stereo not shown) | -60.4%
6 | COc1ccc(C)cc1Nc1nc(-c2c(C)[nH]c3ccccc23)cs1 | 4.55%
7 | CCNc1nnc(-c2ccc(C)cc2)o1 | 9.37%
8 | O=C(O)C(=O)O.O=C(c1ccccc1)N1CCN(Cc2ccccc2)CC1 | 2.81%
9 | COc1ccc(/C=C(/NC(=O)c2ccc(OC)c(OC)c2)C(=O)NCCCn2ccnc2)cc1 | 15.5%
10 | O=C(c1ccc([N+](=O)[O-])cc1)N1CCN(c2ncc(Br)cn2)CC1 | -11.3%
11 | CCOc1ccc(C(=O)CCC(=O)Nc2ccccc2C)cc1 | 12.5%
12 | Cc1cc(=O)[nH]c(SCC(=O)NCC2CCCCC2)c1C#N | 16%
13 | Fc1ccccc1CNc1ccc(Cl)cc1 | 12.8%
14 | Cl.OC(COc1ccc(F)cc1)CN1CCN(c2ccccc2F)CC1 (stereo not shown) | -49.5%
15 | COc1ccccc1C1=NOC(C(=O)N2CCN(C(=O)c3ccco3)CC2)C1 (stereo not shown) | 8.33%
16 | O=C(CN1CCN(c2ccc(Cl)cc2)CC1)Nc1ccc(F)c(F)c1 | -1.8%
17 | Cc1cc(C)nc(SCc2nnc(SCc3ccc([N+](=O)[O-])cc3)n2Cc2ccco2)n1 | -57.5%
18 | NC(=O)C1CCN(C(=O)N2c3ccccc3Sc3ccccc32)CC1 | 0.149%
19 | Cc1cccc2sc(N(CCCN(C)C)C(=O)COc3ccc(Cl)cc3)nc12.Cl | -6.98%
20 | N=c1c2c(ncn1CCCO)Oc1cc(O)ccc1C2c1ccccc1 (stereo not shown) | 0.259%
21 | Cc1cc(N2CCN(C(=O)c3ccco3)CC2)nc(-c2ccccc2)n1 | -22.6%
22 | O=C1CCN(Cc2ccccc2)CCN1[C@H](COc1ccccc1)c1ccccc1 | 2.66%

Row | Structure (SMILES) | hERG current change (%, negative = inhibition) at 1uM
23 | Cc1cc(N2CCN(c3ccc(F)cc3)CC2)n2ncnc2n1 | -14.8%
24 | O=C(CN1CCC(C(=O)c2ccc(F)cc2)CC1)NCc1ccccc1F | 2.84%
25 | O=C(CC1NCCc2ccccc21)Nc1ccccc1 (stereo not shown) | 4.29%
26 | O=C(c1cc(-c2ccc(Cl)cc2)n(-c2ccc(Cl)cc2)n1)N1CCOCC1 | -56.8%
27 | O=C(CN1CCCCCC1)Nc1ccc(Br)cn1 | 3.88%
28 | Cc1ccc(-n2ncc3c2CCCC3NC(=O)c2csnn2)cc1C (stereo not shown) | 2.61%
29 | CCCc1[nH]n(-c2ccc(F)cc2)c(=O)c1C=Nc1cccc(F)c1 | 16.9%
30 | CN1/C(=C\C=N\O)C(C)(C)c2ccccc21 | 14.7%
31 | Cc1cccc(NC(=O)CSCc2nc3c(nnn3Cc3ccc(F)cc3)c(=O)[nH]2)c1C | 8.63%
32 | Cc1ccc2[nH]c(=O)c(CN(CCCN(C)C)C(=O)Nc3cccc(Cl)c3)cc2c1 | -26.3%
33 | Cc1ccc(Nc2nc(N)nc(CN3CCN(C(=O)c4ccco4)CC3)n2)cc1Cl | -54.1%
34 | O=C(Nc1ccccc1)C1CCN(C(=O)c2ccc([N+](=O)[O-])cc2)CC1 | -67%
35 | CC(C)CN1CCC(=O)N([C@H](COc2ccccc2)c2ccccc2)CC1 | -64.3%
36 | O=C1CC2(CCN(C(=O)c3ccccc3Br)CC2)Oc2ccccc21 | -51.4%
37 | CNC(=O)c1[nH]cnc1C(=O)N[C@@H](CCCCNC(=O)OC(C)(C)C)C(=O)OC(C)(C)C | 13.6%
38 | Cc1nonc1C1CCCN1C(=O)c1cc(COc2ccc(F)cc2Cl)on1 (stereo not shown) | 8.74%
39 | Cc1cc(C)cc(NC(=O)C(OC(=O)c2cccs2)c2ccccc2)c1 (stereo not shown) | 16.7%
40 | CCOCCCn1c(=NC(=O)c2cccnc2)c(C(=O)OCC)cc2c(=O)n3ccccc3nc21 | -67.8%
41 | Cc1ccc(C23CC4CC(CC(C(=O)OCC(=O)NC5CCS(=O)(=O)C5)(C4)C2)C3)cc1 (stereo not shown) | 1.74%
42 | NNC(=O)c1nc(-c2ccccc2)n2c1CCCCC2 | 0.842%
43 | CCCOc1ccc(CSC2=NCCN2)cc1[N+](=O)[O-] | -53.5%
44 | NC(=O)C1CCCc2c1n(Cc1ccccc1)c1ccccc21 (stereo not shown) | 9.63%

Row | Structure (SMILES) | hERG current change (%, negative = inhibition) at 1uM
45 | O=C(C/C(=N\NC(=O)c1ccccc1Br)C(F)(F)F)c1cccs1 | 3.65%
46 | CCC(=O)c1ccc(N2CCN(C(=O)COc3ccccc3F)CC2)c(F)c1 | -19.1%
47 | O=C(NCc1cccnc1)c1cccn2c(=O)c3sccc3nc12 | -16.3%
48 | COC(=O)c1[nH]c2ccc(Cl)cc2c1NC(=O)CCN1CCOCC1 | 9.37%
49 | OCC1(Cc2ccccc2)CCN(Cc2ccc(C(F)(F)F)cc2)CC1 | -6.85%
50 | CC(Cc1ccc(Cl)cc1)N1CCC(n2nccc2NC(=O)C2CCCC2)CC1 (stereo not shown) | -67.5%
51 | COC(=O)c1ccccc1Nc1ccnc(Cl)n1 | -6.9%
52 | COc1ccc(C(CCN)c2ccc3c(c2)OCO3)cc1 (stereo not shown) | 13.6%
53 | Cc1nn(CC(=O)c2cccc(Cl)c2)c(C)c1[N+](=O)[O-] | 6.41%
54 | O=c1c([N+](=O)[O-])c(N2CCCC2)c2ccccc2n1-c1ccccc1 | 4.99%
55 | O=C1C(=O)N(CCN2CCOCC2)C(c2cccc(Cl)c2)/C1=C(\O)c1ccc2c(c1)OCCO2 (stereo not shown) | 2.15%
56 | Cc1ccc(-c2nc(CS(=O)CC(=O)N3CCC4(CC3)OCCO4)c(C)o2)cc1 (stereo not shown) | -3.05%
57 | Cc1ccc(NC(=O)/C=C/c2ccc([N+](=O)[O-])s2)cc1 | 13.2%
58 | Cc1ccc2c(c1)N(C(=O)CCC(=O)NCCCN1CCC(Cc3ccccc3)CC1)CCO2 | -78.7%
59 | CC(Nc1ccc(F)cc1)=[N+](C)CCNS(=O)(=O)c1ccc(Cl)cc1.[I-] | -45.1%
60 | Cc1nn2c(-c3ccc(Cl)cc3Cl)nnc2s1 | -0.908%
61 | Cc1cccc(C(=O)Nc2ccccc2SCC2CSc3nc4ccccc4c(=O)n32)c1 (stereo not shown) | -66.5%
62 | CCOC(=O)C1(Cc2ccc(Cl)cc2)CCN(C(=O)c2cscn2)CC1 | -12.4%
63 | Cc1ccc(-n2nc3c(c2NC(=O)C2CC2)CS(=O)(=O)C3)cc1 | -0.97%
64 | Cl.OCCCN1CCN(CCCOc2ccccc2-c2ccccc2)CC1 | -57.7%
65 | Cc1cccc(OCCNC(=O)CCNS(=O)(=O)c2ccc3ccccc3c2)c1 | 6.04%
66 | CN(CC1CCCN(CCc2ccc(Cl)cc2)C1)C(=O)C(=O)c1ccco1 (stereo not shown) | -72.5%

Row | Structure (SMILES) | hERG current change (%, negative = inhibition) at 1uM
67 | Cc1cccn2c(=O)c3cc(C#N)c(=O)n(CCCN4CCOCC4)c3nc12 | -21.2%
68 | O=C(c1ccccc1)C1CCN(CC(=O)N2CCN(c3ccccc3)CC2)CC1 | 10.9%
69 | CCCC(O)(CCN1CCOCC1)c1ccc(Br)cc1.Cl (stereo not shown) | 7.3%
70 | Cc1ccccc1OCC(=O)Nc1ccccc1C(=O)N1CCCCC1 | -4.24%
71 | O=C(Oc1ccc(-c2nccc(-c3ccccn3)n2)cc1)c1cccc(C(F)(F)F)c1 | 5.53%
72 | Cc1cccc(NC(=O)CN2CCN(C(=O)C3CCCO3)CC2)c1C (stereo not shown) | 5.32%
73 | CCC(O)(CCN1CCCCC1)c1ccccc1 (stereo not shown) | 3.27%
74 | Nc1nc(CN2CCN(c3ccccn3)CC2)nc(Nc2ccc(F)cc2)n1 | -49%
75 | COC(=O)Nc1nc2c(C)cccc2s1 | -4.56%
76 | CCCOc1ccc(OCCCCNC(C)CC)cc1.O=C(O)C(=O)O (stereo not shown) | 1.92%
77 | CCn1cc(/C=C/C(=O)Nc2c(C)nn(Cc3ccccc3C)c2C)cn1 | 15.5%
78 | O=C(NCc1ccncc1)/C(=C/c1cccc([N+](=O)[O-])c1)NC(=O)c1ccccc1 | -31.2%
79 | CCOC(=O)C1CCN(c2c(N3CCN(Cc4ccccc4)CC3)c(=O)c2=O)CC1 | -66.6%
80 | c1ccc(Cn2c(CNc3nc4ccccc4n3CCN3CCCCC3)nc3ccccc32)cc1 | -5.91%
81 | CC1NC(=O)N(C)C2NC(=O)N(C)C(c3ccccc3)C12 (stereo not shown) | 11.1%
82 | O=C(NCCCO)/C(=C/c1ccc(-c2cccc([N+](=O)[O-])c2)o1)NC(=O)c1ccccc1 | -4.53%
83 | Cc1cc(Cl)ccc1OCCCC(=O)N1CCOCC1 | -7.13%
84 | CCOC(=O)C1CCN(CC(O)COCc2ccc(Cl)cc2)CC1.Cl (stereo not shown) | -58.6%
85 | O=C(COc1nncc2ccccc12)NCCC1=CCCCC1 | 9.4%
